Reference: PubChem BioAssay (NCI)
The panel holds about 83,000 compounds, 20% with a hit somewhere; the sample as a whole holds those more often.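 The endpoint reported here, percent growth, reads 100 for growth as untreated, 0 for no net growth and -100 for all cells dead.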 Calls of active or inactive are those of the source. Rule for the calls: active = growth percent below 10; inactive = the rest.

Tests used:
Test in all cases: NCI-60 one-dose screen, 48 h (100 = growth as untreated, 0 = no growth, -100 = all killed)
Conditions in all cases: 10 µM unless noted
HCT-15 colon = test system: HCT-15 colon
HT29 colon = test system: HT29 colon
SNB-75 CNS = test system: SNB-75 CNS
SNB-19 CNS = test system: SNB-19 CNS
U251 CNS = test system: U251 CNS
PC-3 prostate = test system: PC-3 prostate
SK-MEL-5 melanoma = test system: SK-MEL-5 melanoma
UACC-62 melanoma = test system: UACC-62 melanoma
LOX IMVI melanoma = test system: LOX IMVI melanoma
SK-MEL-28 melanoma = test system: SK-MEL-28 melanoma
SK-MEL-2 melanoma = test system: SK-MEL-2 melanoma
EKVX NSCLC = test system: EKVX NSCLC
SN12C renal = test system: SN12C renal
UO-31 renal = test system: UO-31 renal
TK-10 renal = test system: TK-10 renal
ACHN renal = test system: ACHN renal
CAKI-1 renal = test system: CAKI-1 renal
A498 renal = test system: A498 renal
MOLT-4 leukemia = test system: MOLT-4 leukemia
CCRF-CEM leukemia = test system: CCRF-CEM leukemia

Measured: growth

Clc1ccc(N2N=C(c3cccc(Nc4ccncc4)c3)CC2c2ccccc2)cc1 (stereo not drawn)
inactive: HCT-15 colon 103% | HT29 colon 80.7% | SNB-75 CNS 65% | SNB-19 CNS 95.6% | U251 CNS 90.4% | PC-3 prostate 84.9% | SK-MEL-5 melanoma 94% | UACC-62 melanoma 96.9% | LOX IMVI melanoma 86.8% | SK-MEL-28 melanoma 90.4% | SK-MEL-2 melanoma 107% | EKVX NSCLC 82.5% | SN12C renal 86.1% | UO-31 renal 83.1% | TK-10 renal 106% | ACHN renal 94.9% | CAKI-1 renal 76.2% | A498 renal 84.5% | MOLT-4 leukemia 89.4%

NNC(=O)/C(=C\c1ccc([N+](=O)[O-])cc1)CC(=O)c1ccc(Cl)c(Cl)c1
inactive: HCT-15 colon 89.6% | HT29 colon 88.4% | SNB-75 CNS 63.3% | SNB-19 CNS 89.6% | U251 CNS 91.8% | PC-3 prostate 79.4% | SK-MEL-5 melanoma 93.6% | UACC-62 melanoma 73.8% | LOX IMVI melanoma 71.3% | SK-MEL-28 melanoma 103% | SK-MEL-2 melanoma 95.7% | EKVX NSCLC 69.5% | SN12C renal 88% | UO-31 renal 58.6% | TK-10 renal 97.5% | ACHN renal 91.1% | CAKI-1 renal 66.8% | CCRF-CEM leukemia 80.9% | MOLT-4 leukemia 61.4%

Nc1c(C(=O)Nc2ccc(Cl)cc2)cc(-c2nc3ccccc3s2)c(=O)n1NS(=O)(=O)c1ccc(Cl)cc1
inactive: HCT-15 colon 96.7% | HT29 colon 104% | SNB-75 CNS 84.1% | SNB-19 CNS 99.8% | U251 CNS 104% | PC-3 prostate 104% | SK-MEL-5 melanoma 96.4% | UACC-62 melanoma 89.8% | LOX IMVI melanoma 99.3% | SK-MEL-28 melanoma 109% | SK-MEL-2 melanoma 102% | EKVX NSCLC 85.8% | SN12C renal 95% | UO-31 renal 85.9% | TK-10 renal 147% | ACHN renal 103% | CAKI-1 renal 86.4% | CCRF-CEM leukemia 97.6% | MOLT-4 leukemia 91.5%

c1ccc(-c2nn(-c3ccccc3)[n+](-c3ccccc3-c3ccccc3)n2)cc1
active: HT29 colon 5.29% | PC-3 prostate 2.58% | SK-MEL-5 melanoma -25.8% | SK-MEL-2 melanoma -15.8%
inactive: HCT-15 colon 101% | SNB-75 CNS 29.7% | SNB-19 CNS 27.9% | U251 CNS 15% | UACC-62 melanoma 26.4% | LOX IMVI melanoma 12.5% | SK-MEL-28 melanoma 48.7% | EKVX NSCLC 11.7% | SN12C renal 12.9% | UO-31 renal 80.1% | TK-10 renal 26% | ACHN renal 56% | CAKI-1 renal 88.2% | CCRF-CEM leukemia 17.2% | MOLT-4 leukemia 22.9%

COc1ccc(C(=O)c2cc3c(N)c(C(=O)Nc4ccc(Br)cc4)sc3nc2C)cc1
active: SNB-75 CNS -0.922%
inactive: HCT-15 colon 69.3% | HT29 colon 74.9% | SNB-19 CNS 56.6% | U251 CNS 58.7% | PC-3 prostate 74.2% | SK-MEL-5 melanoma 81.5% | UACC-62 melanoma 73.4% | LOX IMVI melanoma 84.5% | SK-MEL-28 melanoma 86.4% | SK-MEL-2 melanoma 74.4% | EKVX NSCLC 83.1% | SN12C renal 84.4% | UO-31 renal 72.3% | TK-10 renal 98.8% | ACHN renal 65.5% | CAKI-1 renal 62.5% | A498 renal 83.9% | MOLT-4 leukemia 91.2%

COc1ccc(/C=N/C2=C(C#N)C(c3ccccc3[N+](=O)[O-])c3ccc4ccccc4c3O2)cc1 (stereo not drawn)
inactive: HCT-15 colon 75.3% | HT29 colon 112% | SNB-75 CNS 61.3% | SNB-19 CNS 96.6% | U251 CNS 101% | PC-3 prostate 71.7% | SK-MEL-5 melanoma 81.9% | UACC-62 melanoma 81.1% | LOX IMVI melanoma 90.3% | SK-MEL-28 melanoma 113% | SK-MEL-2 melanoma 92.8% | EKVX NSCLC 72.1% | SN12C renal 91.6% | UO-31 renal 64.8% | TK-10 renal 182% | ACHN renal 90.8% | CAKI-1 renal 68.3% | CCRF-CEM leukemia 106% | MOLT-4 leukemia 89.5%

CCc1c(Nc2ccc(C)cc2)nc(N)[nH]c1=O
inactive: HCT-15 colon 103% | HT29 colon 100% | SNB-75 CNS 87% | SNB-19 CNS 98.9% | U251 CNS 101% | PC-3 prostate 95.4% | SK-MEL-5 melanoma 102% | UACC-62 melanoma 87.2% | LOX IMVI melanoma 105% | SK-MEL-28 melanoma 101% | SK-MEL-2 melanoma 98.1% | EKVX NSCLC 92.1% | SN12C renal 92.4% | UO-31 renal 85.8% | TK-10 renal 104% | ACHN renal 103% | CAKI-1 renal 91.7% | CCRF-CEM leukemia 104% | MOLT-4 leukemia 101%
